# Assays:
# [1] = biological target: Ribosomal protein S6 kinase alpha-6 (Homo sapiens) (UniProt Q9UK32); conditions: at 1 µM;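 note: each value is a mean inhibition of RSK4 from a GSK PKIS panel screen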
# [2] = biological target: T1, Serine/threonine-protein kinase Sgk1 (Homo sapiens) (UniProt O00141); conditions: at 0.1 µM
# T1 sequence (whole entry): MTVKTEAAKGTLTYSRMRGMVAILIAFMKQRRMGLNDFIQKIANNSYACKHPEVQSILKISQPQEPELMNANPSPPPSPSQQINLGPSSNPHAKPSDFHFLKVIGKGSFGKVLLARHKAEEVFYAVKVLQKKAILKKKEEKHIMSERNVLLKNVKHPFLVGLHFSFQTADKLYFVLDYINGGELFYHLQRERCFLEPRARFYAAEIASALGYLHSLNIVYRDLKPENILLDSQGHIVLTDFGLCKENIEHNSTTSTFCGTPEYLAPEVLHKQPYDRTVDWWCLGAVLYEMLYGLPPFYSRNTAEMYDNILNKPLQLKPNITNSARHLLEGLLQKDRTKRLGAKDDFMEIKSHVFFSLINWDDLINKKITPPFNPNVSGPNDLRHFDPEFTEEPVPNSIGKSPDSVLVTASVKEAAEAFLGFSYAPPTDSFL
# [3] = biological target: T1, Serine/threonine-protein kinase Sgk1 (Homo sapiens); conditions: at 1 µM
# [4] = biological target: T2, Serine/threonine-protein kinase Sgk2 (Homo sapiens) (UniProt Q9HBY8); conditions: at 0.1 µM
# T2 sequence (whole entry): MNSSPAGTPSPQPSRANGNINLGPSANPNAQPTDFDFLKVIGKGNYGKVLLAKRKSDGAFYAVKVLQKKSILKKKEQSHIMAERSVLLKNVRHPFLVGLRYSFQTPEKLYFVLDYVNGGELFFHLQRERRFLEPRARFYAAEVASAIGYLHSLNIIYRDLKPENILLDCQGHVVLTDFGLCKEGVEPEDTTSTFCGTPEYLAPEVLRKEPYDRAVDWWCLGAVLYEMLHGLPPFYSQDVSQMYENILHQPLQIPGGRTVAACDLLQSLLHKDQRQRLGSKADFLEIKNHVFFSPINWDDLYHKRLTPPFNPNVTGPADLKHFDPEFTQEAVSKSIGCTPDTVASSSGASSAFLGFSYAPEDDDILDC
# [5] = biological target: T2, Serine/threonine-protein kinase Sgk2 (Homo sapiens); conditions: at 1 µM
# [6] = biological target: T3, Serine/threonine-protein kinase Sgk3 (Homo sapiens) (UniProt Q96BR1); conditions: at 0.1 µM
# T3 sequence (whole entry): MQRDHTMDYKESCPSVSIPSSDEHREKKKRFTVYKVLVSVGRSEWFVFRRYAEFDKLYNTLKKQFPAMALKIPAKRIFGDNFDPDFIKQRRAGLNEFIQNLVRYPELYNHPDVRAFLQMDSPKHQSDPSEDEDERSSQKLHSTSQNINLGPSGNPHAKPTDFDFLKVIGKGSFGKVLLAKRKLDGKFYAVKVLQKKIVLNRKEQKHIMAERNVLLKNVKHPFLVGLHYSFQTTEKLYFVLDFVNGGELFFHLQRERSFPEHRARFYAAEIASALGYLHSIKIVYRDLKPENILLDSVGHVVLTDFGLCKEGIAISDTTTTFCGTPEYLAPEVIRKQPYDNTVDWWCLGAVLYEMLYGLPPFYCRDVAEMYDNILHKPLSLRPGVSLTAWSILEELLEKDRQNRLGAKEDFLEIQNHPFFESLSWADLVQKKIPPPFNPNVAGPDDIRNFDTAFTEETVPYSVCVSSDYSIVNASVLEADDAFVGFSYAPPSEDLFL
# [7] = biological target: T3, Serine/threonine-protein kinase Sgk3 (Homo sapiens); conditions: at 1 µM
# [8] = biological target: 5'-AMP-activated protein kinase catalytic subunit alpha-1 (Homo sapiens) (UniProt Q13131); conditions: at 0.1 µM
# Chain of 5'-AMP-activated protein kinase catalytic subunit alpha-1 (Homo sapiens) (Q13131 whole entry, looked up): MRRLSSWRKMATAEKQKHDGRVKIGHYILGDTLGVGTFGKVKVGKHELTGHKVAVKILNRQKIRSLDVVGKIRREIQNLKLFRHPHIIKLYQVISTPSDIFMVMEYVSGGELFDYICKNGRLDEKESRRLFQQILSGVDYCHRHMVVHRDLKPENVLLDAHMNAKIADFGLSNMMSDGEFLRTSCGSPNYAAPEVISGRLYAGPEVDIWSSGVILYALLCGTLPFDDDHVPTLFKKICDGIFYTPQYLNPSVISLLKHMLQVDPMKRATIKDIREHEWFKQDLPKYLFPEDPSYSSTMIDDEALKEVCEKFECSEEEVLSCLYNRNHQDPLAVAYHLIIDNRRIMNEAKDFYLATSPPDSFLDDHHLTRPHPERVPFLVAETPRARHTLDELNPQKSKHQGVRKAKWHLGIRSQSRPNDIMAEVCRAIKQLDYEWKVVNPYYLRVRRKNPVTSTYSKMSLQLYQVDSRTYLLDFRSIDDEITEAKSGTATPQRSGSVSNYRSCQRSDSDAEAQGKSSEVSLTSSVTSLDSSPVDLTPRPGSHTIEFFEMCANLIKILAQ
# [9] = biological target: 5'-AMP-activated protein kinase catalytic subunit alpha-1 (Homo sapiens) (UniProt Q13131); conditions: at 1 µM
# [10] = biological target: 5'-AMP-activated protein kinase catalytic subunit alpha-2 (Homo sapiens) (UniProt P54646); conditions: at 0.1 µM
# Chain of 5'-AMP-activated protein kinase catalytic subunit alpha-2 (Homo sapiens) (P54646 whole entry, looked up): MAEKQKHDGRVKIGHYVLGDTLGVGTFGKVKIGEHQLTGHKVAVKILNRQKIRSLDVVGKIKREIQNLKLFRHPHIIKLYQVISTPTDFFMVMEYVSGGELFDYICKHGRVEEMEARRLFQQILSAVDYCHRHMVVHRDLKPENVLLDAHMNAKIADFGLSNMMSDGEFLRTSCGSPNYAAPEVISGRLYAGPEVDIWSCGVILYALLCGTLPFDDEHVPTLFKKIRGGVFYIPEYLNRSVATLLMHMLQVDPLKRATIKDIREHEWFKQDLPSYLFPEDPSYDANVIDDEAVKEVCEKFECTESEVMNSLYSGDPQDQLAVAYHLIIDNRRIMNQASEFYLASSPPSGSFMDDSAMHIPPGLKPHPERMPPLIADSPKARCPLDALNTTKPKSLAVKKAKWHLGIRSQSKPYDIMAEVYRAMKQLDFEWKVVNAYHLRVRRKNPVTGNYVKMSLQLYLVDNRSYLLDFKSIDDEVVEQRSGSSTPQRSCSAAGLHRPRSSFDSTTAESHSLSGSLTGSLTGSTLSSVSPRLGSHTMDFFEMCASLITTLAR
# [11] = biological target: 5'-AMP-activated protein kinase catalytic subunit alpha-2 (Homo sapiens) (UniProt P54646); conditions: at 1 µM
# [12] = biological target: T4, NUAK family SNF1-like kinase 1 (Homo sapiens) (UniProt O60285); conditions: at 0.1 µM
# T4 sequence (whole entry): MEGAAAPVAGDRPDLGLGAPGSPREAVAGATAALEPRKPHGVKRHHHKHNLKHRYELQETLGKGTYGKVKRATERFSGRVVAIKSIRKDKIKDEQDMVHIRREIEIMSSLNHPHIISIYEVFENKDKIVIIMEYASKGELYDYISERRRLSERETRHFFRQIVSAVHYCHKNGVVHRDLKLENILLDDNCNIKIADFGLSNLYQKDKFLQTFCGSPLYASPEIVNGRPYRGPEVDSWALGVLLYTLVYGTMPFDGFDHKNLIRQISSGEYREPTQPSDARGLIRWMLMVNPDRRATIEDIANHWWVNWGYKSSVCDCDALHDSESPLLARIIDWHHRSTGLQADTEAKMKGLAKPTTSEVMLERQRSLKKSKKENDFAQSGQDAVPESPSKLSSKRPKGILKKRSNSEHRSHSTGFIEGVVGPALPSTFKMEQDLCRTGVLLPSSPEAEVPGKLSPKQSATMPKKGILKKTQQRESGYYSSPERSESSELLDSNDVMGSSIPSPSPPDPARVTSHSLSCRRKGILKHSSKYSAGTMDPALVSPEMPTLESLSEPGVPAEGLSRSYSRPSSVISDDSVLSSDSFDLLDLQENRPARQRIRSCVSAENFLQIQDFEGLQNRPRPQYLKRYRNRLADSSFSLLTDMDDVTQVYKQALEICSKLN
# [13] = biological target: T4, NUAK family SNF1-like kinase 1 (Homo sapiens); conditions: at 1 µM
# [14] = biological target: T5, Serine/threonine-protein kinase BRSK1 (Homo sapiens) (UniProt Q8TDC3); conditions: at 0.1 µM
# T5 sequence (whole entry): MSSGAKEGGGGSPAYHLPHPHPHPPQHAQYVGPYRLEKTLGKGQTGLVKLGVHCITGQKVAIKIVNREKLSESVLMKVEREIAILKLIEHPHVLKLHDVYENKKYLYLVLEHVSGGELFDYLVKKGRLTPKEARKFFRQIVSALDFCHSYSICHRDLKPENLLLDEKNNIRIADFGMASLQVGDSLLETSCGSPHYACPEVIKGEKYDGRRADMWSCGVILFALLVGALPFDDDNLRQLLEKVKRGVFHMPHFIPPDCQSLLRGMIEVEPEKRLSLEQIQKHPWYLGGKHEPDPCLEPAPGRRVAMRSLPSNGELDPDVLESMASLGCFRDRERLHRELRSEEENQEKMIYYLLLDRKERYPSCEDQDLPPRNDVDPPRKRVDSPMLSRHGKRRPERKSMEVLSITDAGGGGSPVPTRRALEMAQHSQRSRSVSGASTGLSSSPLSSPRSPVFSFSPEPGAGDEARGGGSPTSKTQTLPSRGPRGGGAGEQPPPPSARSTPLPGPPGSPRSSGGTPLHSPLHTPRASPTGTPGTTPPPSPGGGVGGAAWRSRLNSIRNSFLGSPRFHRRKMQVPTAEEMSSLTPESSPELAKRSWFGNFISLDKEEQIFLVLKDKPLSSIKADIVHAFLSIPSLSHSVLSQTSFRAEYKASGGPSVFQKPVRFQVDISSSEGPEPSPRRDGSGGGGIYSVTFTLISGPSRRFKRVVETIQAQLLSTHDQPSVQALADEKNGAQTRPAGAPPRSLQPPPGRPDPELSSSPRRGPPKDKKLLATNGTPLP
# [15] = biological target: T5, Serine/threonine-protein kinase BRSK1 (Homo sapiens); conditions: at 1 µM
# [16] = biological target: T6, Serine/threonine-protein kinase BRSK2 (Homo sapiens) (UniProt Q8IWQ3); conditions: at 0.1 µM
# T6 sequence (whole entry): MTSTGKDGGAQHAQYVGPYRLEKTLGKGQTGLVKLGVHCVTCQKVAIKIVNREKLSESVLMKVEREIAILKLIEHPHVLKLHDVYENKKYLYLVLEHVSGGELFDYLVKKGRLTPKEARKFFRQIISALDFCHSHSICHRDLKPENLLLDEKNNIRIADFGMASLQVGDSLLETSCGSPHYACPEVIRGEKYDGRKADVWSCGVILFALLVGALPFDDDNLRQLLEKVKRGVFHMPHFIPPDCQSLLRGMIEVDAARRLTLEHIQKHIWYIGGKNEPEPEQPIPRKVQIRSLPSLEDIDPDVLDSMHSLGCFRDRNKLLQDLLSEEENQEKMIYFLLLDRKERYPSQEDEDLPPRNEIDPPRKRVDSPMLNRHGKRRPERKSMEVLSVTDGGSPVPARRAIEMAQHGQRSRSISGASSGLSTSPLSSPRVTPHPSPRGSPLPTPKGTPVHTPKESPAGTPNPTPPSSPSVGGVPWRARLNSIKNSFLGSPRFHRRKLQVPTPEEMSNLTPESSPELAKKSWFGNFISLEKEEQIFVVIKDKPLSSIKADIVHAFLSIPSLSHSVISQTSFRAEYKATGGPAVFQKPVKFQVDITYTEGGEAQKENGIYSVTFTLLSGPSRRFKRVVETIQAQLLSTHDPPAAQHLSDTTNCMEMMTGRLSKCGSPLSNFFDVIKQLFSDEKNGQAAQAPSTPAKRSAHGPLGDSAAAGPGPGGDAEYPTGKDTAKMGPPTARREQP
# [17] = biological target: T6, Serine/threonine-protein kinase BRSK2 (Homo sapiens); conditions: at 1 µM
# [18] = biological target: Calcium/calmodulin-dependent protein kinase type 1D (Homo sapiens) (UniProt Q8IU85); conditions: at 0.1 µM
# Chain of Calcium/calmodulin-dependent protein kinase type 1D (Homo sapiens) (Q8IU85 whole entry, looked up): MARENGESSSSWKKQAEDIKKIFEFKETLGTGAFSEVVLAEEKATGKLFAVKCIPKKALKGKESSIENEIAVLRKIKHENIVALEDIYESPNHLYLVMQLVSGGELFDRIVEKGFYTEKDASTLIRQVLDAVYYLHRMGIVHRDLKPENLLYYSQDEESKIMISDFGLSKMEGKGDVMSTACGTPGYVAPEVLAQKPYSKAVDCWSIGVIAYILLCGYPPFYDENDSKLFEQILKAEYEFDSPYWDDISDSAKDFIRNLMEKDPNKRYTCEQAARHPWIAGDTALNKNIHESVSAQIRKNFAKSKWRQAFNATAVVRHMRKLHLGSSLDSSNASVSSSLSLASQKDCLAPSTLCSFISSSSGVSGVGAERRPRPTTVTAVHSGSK
# [19] = biological target: Calcium/calmodulin-dependent protein kinase type 1D (Homo sapiens) (UniProt Q8IU85); conditions: at 1 µM
# [20] = biological target: Calcium/calmodulin-dependent protein kinase type II subunit alpha (Homo sapiens) (UniProt Q9UQM7); conditions: at 0.1 µM;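 note: reported values are averages (mean inhibition of CAMK2A)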
# Chain of Calcium/calmodulin-dependent protein kinase type II subunit alpha (Homo sapiens) (Q9UQM7 whole entry): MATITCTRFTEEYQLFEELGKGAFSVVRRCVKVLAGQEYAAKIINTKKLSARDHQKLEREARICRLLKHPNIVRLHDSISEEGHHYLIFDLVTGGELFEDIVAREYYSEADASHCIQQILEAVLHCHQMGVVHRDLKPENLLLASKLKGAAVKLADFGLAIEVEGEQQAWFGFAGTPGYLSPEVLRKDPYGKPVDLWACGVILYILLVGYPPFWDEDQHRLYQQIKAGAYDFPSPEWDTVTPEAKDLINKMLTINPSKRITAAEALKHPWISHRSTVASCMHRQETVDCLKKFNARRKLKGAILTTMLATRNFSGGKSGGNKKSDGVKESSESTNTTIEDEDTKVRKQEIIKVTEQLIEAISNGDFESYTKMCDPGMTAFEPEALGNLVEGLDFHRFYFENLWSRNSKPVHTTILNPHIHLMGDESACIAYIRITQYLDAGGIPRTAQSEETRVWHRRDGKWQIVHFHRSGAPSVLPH
# Chain of Ribosomal protein S6 kinase alpha-6 (Homo sapiens) (Q9UK32 whole entry): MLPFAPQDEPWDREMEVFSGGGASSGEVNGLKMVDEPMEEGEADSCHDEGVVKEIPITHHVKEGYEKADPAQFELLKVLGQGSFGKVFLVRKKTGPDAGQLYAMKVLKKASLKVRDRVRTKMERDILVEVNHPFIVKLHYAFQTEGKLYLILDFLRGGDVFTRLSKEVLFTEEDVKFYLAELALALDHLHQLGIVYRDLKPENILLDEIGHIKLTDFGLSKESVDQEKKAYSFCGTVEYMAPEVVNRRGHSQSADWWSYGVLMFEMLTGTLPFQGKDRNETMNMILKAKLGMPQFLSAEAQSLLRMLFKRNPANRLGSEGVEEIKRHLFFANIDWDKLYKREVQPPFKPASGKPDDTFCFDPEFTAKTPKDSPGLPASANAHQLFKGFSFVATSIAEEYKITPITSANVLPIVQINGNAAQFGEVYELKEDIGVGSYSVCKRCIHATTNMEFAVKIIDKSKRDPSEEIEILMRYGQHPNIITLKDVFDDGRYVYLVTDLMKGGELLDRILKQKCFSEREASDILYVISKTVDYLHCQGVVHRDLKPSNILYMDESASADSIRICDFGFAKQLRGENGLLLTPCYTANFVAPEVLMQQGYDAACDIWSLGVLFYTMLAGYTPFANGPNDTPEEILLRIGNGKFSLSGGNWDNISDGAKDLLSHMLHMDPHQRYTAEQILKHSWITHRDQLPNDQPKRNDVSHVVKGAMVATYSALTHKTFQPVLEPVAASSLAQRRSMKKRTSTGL
SMILES,inhibition [1] [%],inhibition [2] [%],inhibition [3] [%],inhibition [4] [%],inhibition [5] [%],inhibition [6] [%],inhibition [7] [%],inhibition [8] [%],inhibition [9] [%],inhibition [10] [%],inhibition [11] [%],inhibition [12] [%],inhibition [13] [%],inhibition [14] [%],inhibition [15] [%],inhibition [16] [%],inhibition [17] [%],inhibition [18] [%],inhibition [19] [%],inhibition [20] [%]
COc1cc2ncn(-c3cc(OCCc4ccccc4)c(C(N)=O)s3)c2cc1OC,2.25,0.21,3.41,-0.42,-1.95,2.58,2.59,2.79,4.42,1.45,1.32,1.92,9.13,41.5,76.9,58.3,80.3,0.21,1.85,1.3
COc1ccc2ncn(-c3cc(O[C@H](C)c4ccccc4Cl)c(C(N)=O)s3)c2c1,3.6,2.42,2.1,0.49,2.09,3.92,5.77,2.16,2.45,2.54,1.17,0.64,15.7,2.58,17.8,6.22,28.1,-1.85,-1.6,1.3
NC(=O)Cc1ccccc1Oc1nccc(-c2c(-c3ccc(F)cc3)ncn2C2CCNCC2)n1,2.01,-0.43,0.48,1.13,0.76,0.96,0.86,2.61,1.44,1.24,2.59,0.84,2.97,4.71,6.12,4.74,5.25,0.63,1.65,2.81
COc1cc(Nc2ncc3c(C)nc(-c4cccc(C(F)(F)F)c4)n3n2)cc(OC)c1OC,29.1,3.85,8.66,-1.55,6.37,5.08,8.49,6.54,39.2,5.38,25,35.4,65.3,4.57,7.57,5.62,9.19,-1.94,-0.82,2.25
COc1cc(N2CCN(C(C)C)CC2)ccc1Nc1nc(Nc2ccc(F)cc2C(=O)NC[C@@H](O)CO)c2cc[nH]c2n1,8.27,4.42,7.18,2.67,4.33,2.59,6.24,4.23,5.78,2.37,3.64,4.38,17.2,-0.14,1.34,2.44,2.82,0.93,11,4.06
